Laboratory results published in PubChem BioAssay (NCI).
The panel holds about 83,000 compounds, 20% with a hit somewhere; the sample as a whole holds those more often.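 Growth was measured after 48 h exposure to one concentration of compound in 96-well plates. Values under 10 count as active.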 The source made the active and inactive calls.

Assays:
Assay in all cases: NCI-60 one-dose screen, 48 h (100 = growth as untreated, 0 = no growth, -100 = all killed)
Conditions in all cases: 10 µM unless noted
T-47D breast = system: T-47D breast
BT-549 breast = system: BT-549 breast
MDA-MB-435 melanoma = system: MDA-MB-435 melanoma
SW-620 colon = system: SW-620 colon
MCF7 breast = system: MCF7 breast
HCT-116 colon = system: HCT-116 colon
KM12 colon = system: KM12 colon
HCC-2998 colon = system: HCC-2998 colon

Measured: growth

O=C1c2cccnc2C(=O)c2c1c(C(=O)NCCCN1CCCCC1)c1ccccn21
inactive: BT-549 breast 13.7%
active: T-47D breast -48.6% | MDA-MB-435 melanoma -80.5% | SW-620 colon -66% | MCF7 breast -49.5% | HCT-116 colon -57.6% | KM12 colon -17.8%

CN(C)CC(=O)Nc1ccc2ncnc(Nc3ccc(Oc4cccc(C(F)(F)F)c4)c(Cl)c3)c2c1
inactive: T-47D breast 48.6% | BT-549 breast 77.5% | MDA-MB-435 melanoma 61% | SW-620 colon 64.6% | MCF7 breast 41.6% | HCT-116 colon 44.1% | HCC-2998 colon 23.7% | KM12 colon 55.5%

CCN1CC(=O)N(/N=C2\C(=O)Nc3ccccc32)C1=S
inactive: T-47D breast 73.6% | BT-549 breast 88.5% | MDA-MB-435 melanoma 98.2% | SW-620 colon 87% | MCF7 breast 84.1% | HCT-116 colon 94.9% | HCC-2998 colon 99.4% | KM12 colon 94.7%

NC(=O)c1c(NC(=O)c2ccccc2)sc2c1CCC(=O)C2
inactive: SW-620 colon 15.5%
active: T-47D breast -9.93% | BT-549 breast 9.17% | MDA-MB-435 melanoma 8.22% | MCF7 breast 4.2% | HCT-116 colon 8.7% | KM12 colon 5.17%

CN(C)Cc1ccc(NC(=O)c2cncc(C#Cc3cnc(N)c4ncccc34)c2)cc1F
active: MDA-MB-435 melanoma -89.3% | MCF7 breast -46% | KM12 colon -83.3%
inactive: T-47D breast 105% | BT-549 breast 132% | SW-620 colon 96.9% | HCT-116 colon 81.4%

N#Cc1c(NC(=O)c2ccccc2)sc2c1CCC(=O)C2
inactive: BT-549 breast 16.2% | SW-620 colon 11.6%
active: T-47D breast -24.8% | MDA-MB-435 melanoma 2.87% | MCF7 breast 4.73% | HCT-116 colon 5.81% | KM12 colon 8.5%

COc1ccc2c3c([nH]c2c1)C(=O)c1nc(C)ccc1C3=O
active: MDA-MB-435 melanoma -76.2%
inactive: T-47D breast 48.5% | BT-549 breast 71.7% | SW-620 colon 42.8% | MCF7 breast 41% | HCT-116 colon 30.3% | KM12 colon 36.6%

CC(O)c1cnc(/C=C2\SC(=S)N(Cc3ccccc3)C2=O)s1 (stereo unspecified)
inactive: T-47D breast 41.7% | BT-549 breast 86.9% | MDA-MB-435 melanoma 25.3% | SW-620 colon 39.7% | MCF7 breast 27.4% | HCT-116 colon 20.2% | KM12 colon 30.3%

C[C@]12CC[C@@H]3c4ccc(O)c([N+](=O)[O-])c4CC[C@H]3[C@@H]1CCC2=O
inactive: T-47D breast 115% | BT-549 breast 78.3% | MDA-MB-435 melanoma 95.4% | SW-620 colon 100% | MCF7 breast 112% | HCT-116 colon 105% | HCC-2998 colon 94.1% | KM12 colon 91.1%

COc1ccc(/C=C2\COc3ccc(O)c(O)c3C2=O)cc1
active: T-47D breast 6.94% | BT-549 breast -6.78% | SW-620 colon 6.34% | KM12 colon 8.91%
inactive: MDA-MB-435 melanoma 11% | MCF7 breast 19% | HCT-116 colon 10.8%

CCCCOC(=O)OCc1cc(=O)c(O)co1
inactive: T-47D breast 90.8% | BT-549 breast 110% | MDA-MB-435 melanoma 102% | SW-620 colon 103% | MCF7 breast 94.5% | HCT-116 colon 106% | KM12 colon 104%

OCCNCCCOc1ccc2ncnc(Nc3ccc(Oc4cccc(C(F)(F)F)c4)c(Cl)c3)c2c1
inactive: T-47D breast 38.7% | BT-549 breast 95.6% | HCT-116 colon 12.7%
active: MDA-MB-435 melanoma -65.2% | SW-620 colon -84.2% | MCF7 breast -40% | HCC-2998 colon -75.1% | KM12 colon 3.05%

Cc1cccc(Cl)c1NC(=O)c1ccc2nc(NC(=O)NCCN(C)C)sc2c1
inactive: T-47D breast 88.1% | BT-549 breast 82.1% | MDA-MB-435 melanoma 47% | SW-620 colon 103% | MCF7 breast 48.9% | HCT-116 colon 92.1% | HCC-2998 colon 105% | KM12 colon 97.1%

CC1(c2ccccc2O)NN=C(/N=C/c2cccc([N+](=O)[O-])c2)N1C(Cc1c[nH]c2ccccc12)C(=O)O (stereo unspecified)
inactive: T-47D breast 91.1% | BT-549 breast 97.5% | MDA-MB-435 melanoma 106% | SW-620 colon 94.9% | MCF7 breast 77.3% | HCT-116 colon 87% | HCC-2998 colon 97.8% | KM12 colon 96.4%

O=C1Nc2ccccc2/C1=C\c1nc(-c2ccccc2)n2ccccc12
inactive: T-47D breast 43.1% | BT-549 breast 85.5% | MDA-MB-435 melanoma 90.5% | SW-620 colon 103% | MCF7 breast 52.9% | HCT-116 colon 76.3% | KM12 colon 74.3%

CN1CCN(c2ccc(NC(=O)c3cncnc3Nc3ccc(OCc4ccccn4)c(Cl)c3)cc2)CC1
active: MDA-MB-435 melanoma -60.2% | SW-620 colon 4.15% | HCT-116 colon -48%
inactive: T-47D breast 53.7% | BT-549 breast 77.9% | MCF7 breast 26.5% | HCC-2998 colon 67.4% | KM12 colon 49.3%

CCOC(=O)c1[nH]c(=O)c2c(C)nc(-c3ccccc3)cc2c1O
inactive: T-47D breast 101% | BT-549 breast 146% | MDA-MB-435 melanoma 109% | SW-620 colon 98.3% | MCF7 breast 92.7% | HCT-116 colon 95% | KM12 colon 110%

Cc1nc2ncnc(Cl)c2[nH]1
inactive: T-47D breast 95.7% | BT-549 breast 105% | MDA-MB-435 melanoma 105% | SW-620 colon 103% | MCF7 breast 91.3% | HCT-116 colon 84.3% | HCC-2998 colon 98.6% | KM12 colon 102%

CCCc1cc(NC)nc(S(=O)(=O)CC)n1
inactive: T-47D breast 111% | BT-549 breast 105% | MDA-MB-435 melanoma 104% | SW-620 colon 105% | MCF7 breast 92.1% | HCT-116 colon 100% | KM12 colon 113%

O=C(O)CCCN1C(=O)/C(=C/C(Cl)=C/c2ccccc2)SC1=S
inactive: T-47D breast 45.3% | MCF7 breast 14.2% | KM12 colon 13.6%
active: BT-549 breast 7.71% | MDA-MB-435 melanoma -14.9% | SW-620 colon 7.33% | HCT-116 colon -54.2% | HCC-2998 colon 5.79%

COc1ccc(-c2nc(/C=C3\SC(=NCc4ccccc4)NC3=O)c3ccccn23)cc1
active: T-47D breast -67% | BT-549 breast -92.9% | MDA-MB-435 melanoma -4.34% | SW-620 colon -55.5% | MCF7 breast -62.2% | HCT-116 colon -97.2% | KM12 colon -78%

C1=CN2CC(c3ccccc3)=NNC2c2ccccc21 (stereo unspecified)
inactive: T-47D breast 88.7% | BT-549 breast 61.7% | MDA-MB-435 melanoma 96.5% | SW-620 colon 96.7% | MCF7 breast 67.3% | HCT-116 colon 85.6% | KM12 colon 99.4%

Cc1oc(-c2ccc(Cl)cc2)nc1/C=C/C(=O)c1ccccc1
inactive: T-47D breast 79.5% | BT-549 breast 84.8% | MDA-MB-435 melanoma 103% | SW-620 colon 104% | MCF7 breast 49.9% | HCT-116 colon 99.5% | KM12 colon 100%

CCCCCC(=O)OCC(=O)O[C@@H]1C[C@]2(C(C)C)O[C@@]1(C)[C@@H]1CC[C@@H](C)[C@H]1[C@@H]2OC(=O)/C=C/c1ccccc1
inactive: T-47D breast 21.4% | BT-549 breast 12.6% | MDA-MB-435 melanoma 99.4% | SW-620 colon 48.9% | MCF7 breast 26.8% | HCT-116 colon 74% | HCC-2998 colon 88.5% | KM12 colon 85%

C=C1C(=O)O[C@H]2[C@H]1CC/C(COC(=O)CSCCSCC(=O)OC/C1=C/CC[C@@]3(C)O[C@H]3[C@H]3OC(=O)C(=C)[C@@H]3CC1)=C\CC[C@@]1(C)O[C@@H]21
inactive: T-47D breast 29.5% | MDA-MB-435 melanoma 34.3% | MCF7 breast 18.1% | KM12 colon 51.1%
active: BT-549 breast -16.3% | SW-620 colon 2.85% | HCT-116 colon -31.6%

CCOC(=O)C1=C(NC)OCC1=O
inactive: T-47D breast 110% | BT-549 breast 102% | MDA-MB-435 melanoma 110% | SW-620 colon 100% | MCF7 breast 103% | HCT-116 colon 108% | KM12 colon 105%

COc1ccc2[nH]cc(C(c3cc(F)cc(F)c3)c3c[nH]c4ccc(OC)cc34)c2c1
inactive: T-47D breast 43.1% | BT-549 breast 183% | MDA-MB-435 melanoma 93.4% | SW-620 colon 81.6% | MCF7 breast 55.4% | HCT-116 colon 52.9% | KM12 colon 83.6%

CNC(=O)c1c(NC(=O)c2ccc(C(F)(F)F)cc2)sc2c1CCC(=O)C2
active: T-47D breast -15.2% | BT-549 breast -14.1% | MDA-MB-435 melanoma 0.84% | SW-620 colon -55.8% | MCF7 breast 0.392% | HCT-116 colon -46.4% | HCC-2998 colon -39.3% | KM12 colon -36.4%

O=C1CNC(c2ccccc2)C(c2ccccc2)N1 (stereo unspecified)
inactive: T-47D breast 104% | BT-549 breast 82.8% | MDA-MB-435 melanoma 105% | SW-620 colon 98.5% | MCF7 breast 91.8% | HCT-116 colon 93% | KM12 colon 100%

O=C(Nc1cc(Cl)ccc1O)c1ccc(Nc2ccnc(C(F)(F)F)c2)cc1
inactive: BT-549 breast 34.5% | MDA-MB-435 melanoma 51.9% | SW-620 colon 40.2% | MCF7 breast 22.3% | HCC-2998 colon 35.1% | KM12 colon 22.4%
active: T-47D breast 4.61%
